# Test results as given in PubChem BioAssay (NCATS).
# Inconclusive results are not listed. Entries that show only a call come without a potency. Values without a mark were called inactive. Active and inactive are the calls of the source. Calls follow the shape of the dose curve; as a rule, active = well fitted curve in the direction sought with a large enough effect; inconclusive = small, poorly fitted or top-dose-only effect, or another doubt; inactive = no such curve, though single readings can be large; an effect the other way counts as inactive or inconclusive.
# Assays:
# [1] = target: Cellular tumor antigen p53 (Homo sapiens) (UniProt P04637); test: Primary qHTS for small molecule compounds that upregulate eGFP-tagged delta133p53alpha (in N-terminal) cells. (AID 2060322); conditions: NCI-H358 eGFP-delta133p53alpha fluorescence, 24 h; activation: hits give high values; also: nearly all actives have a fitted effect of over 75% in size; also: potency is read from the fitted curve at half-maximal effect
# Sequence of Cellular tumor antigen p53 (Homo sapiens) (P04637 whole entry, looked up): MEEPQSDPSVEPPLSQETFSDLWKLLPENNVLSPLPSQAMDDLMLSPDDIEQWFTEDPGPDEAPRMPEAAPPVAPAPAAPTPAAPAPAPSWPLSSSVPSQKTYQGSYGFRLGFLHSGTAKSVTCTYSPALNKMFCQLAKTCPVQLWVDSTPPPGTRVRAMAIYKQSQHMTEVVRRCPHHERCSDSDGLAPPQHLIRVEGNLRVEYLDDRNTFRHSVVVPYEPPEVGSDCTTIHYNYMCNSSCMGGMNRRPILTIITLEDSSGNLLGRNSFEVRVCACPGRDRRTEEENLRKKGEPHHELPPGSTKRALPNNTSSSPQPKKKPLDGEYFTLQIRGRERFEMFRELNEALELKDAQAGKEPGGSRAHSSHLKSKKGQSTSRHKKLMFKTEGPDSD
# How it was run: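 NCI-H358 cells pre-induced 24 h with 10 ng/ml doxycycline to express N-terminal eGFP-delta133p53alpha, then dosed 24 h at 37C without doxycycline; fixed, Hoechst-stained, GFP intensity by laser scanning cytometry, normalized to DMSO (0%) and 57.5 uM 5-azacytidine (100%).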
# [2] = target: Aldehyde dehydrogenase, mitochondrial (Homo sapiens) (UniProt P05091); test: qHTS for Inhibitors of the Aldehyde Dehydrogenase Family (ALDH2) Primary screen (AID 2061308); conditions: ALDH2 enzyme inhibition qHTS, 1536-well; series mostly up to 56 µM; also: nearly all actives have a fitted effect of over 55% in size
# [3] = target: Retinaldehyde dehydrogenase 3 (Homo sapiens) (UniProt P47895); test: qHTS for Inhibitors of the Aldehyde Dehydrogenase Family (ALDH1A3) Primary screen (AID 2061315); conditions: ALDH inhibition qHTS; series mostly up to 56 µM
SMILES,activation [1],Potency [2],Potency [3],"activity change, negative = inhibition [2]","activity change, negative = inhibition [3]",Potency [1]
C=C1[C@H](OC(C)=O)[C@H]2[C@@H](OC(C)=O)[C@](C)(OC(C)=O)C[C@]2(OC(C)=O)C(=O)[C@H](C)/C=C/C(C)(C)C(=O)[C@H](OC(=O)C(C)CC)[C@H]1OC(C)=O (some centres not stated),-14.5%,inactive,inactive,–,–,–
O=C(O)c1ccnc(-c2cc(C(=O)NCCc3ccccc3)ccn2)c1,4.47%,inactive,inactive,–,–,–
CC(=O)OC1C[C@@]2(C)[C@@H](CC[C@@H](C)[C@]23Cc2c(O)cc4c(c2O3)CNC4=O)C(C)(C)[C@@H]1O (some centres not stated),9.92%,inactive,inactive,–,–,–
CC1(CO)CC[C@]2(C(=O)O[C@@H]3O[C@H](CO)[C@@H](O)[C@H](O)[C@H]3O)CC[C@]3(C)C(=CCC4[C@@]5(C)C[C@H](O)[C@H](O[C@@H]6OC[C@@H](O)[C@H](O)[C@H]6O)[C@@](C)(CO)C5CC[C@]43C)C2C1 (some centres not stated),-16%,inactive,inactive,–,–,–
CC(=O)O[C@@H]1[C@H](O[C@@H]2OC[C@](O)(CO)[C@H]2O)[C@@H](O[C@@H]2O[C@@H](C)[C@H](O)[C@@H](O)[C@H]2O)[C@H](OC(=O)[C@]23CCC(C)(C)C[C@H]2C2=CCC4[C@@]5(C)C[C@H](O)[C@H](O[C@@H]6O[C@H](C(=O)O)[C@@H](O)[C@H](O)[C@H]6O)[C@@](C)(C(=O)O)C5CC[C@@]4(C)[C@]2(C)CC3)O[C@@H]1C (some centres not stated),18.3%,inactive,inactive,–,–,–
COC(=O)c1ccnc(-c2cc(C(=O)Nc3ccc(C4(N)CC4)cc3)ccn2)c1,1.67%,inactive,inactive,–,–,–
C[C@@H]1O[C@@H](O[C@@H]2[C@@H](O[C@@H]3O[C@@H](C)[C@H](O[C@@H]4OC[C@H](O)[C@H](O[C@@H]5OC[C@@H](O)[C@H](O)[C@H]5O)[C@H]4O)[C@@H](O[C@@H]4OC[C@](O)(CO)[C@H]4O)[C@H]3O)[C@H](OC(=O)[C@]34CCC(C)(C)C[C@H]3C3=CCC5[C@@]6(C)C[C@H](O)[C@H](O[C@@H]7O[C@H](CO[C@@H]8OC[C@H](O)[C@H](O)[C@H]8O)[C@@H](O)[C@H](O)[C@H]7O)C(C)(C)C6CC[C@@]5(C)[C@]3(C)C[C@H]4O)OC[C@H]2O)[C@H](O)[C@H](O)[C@H]1O (some centres not stated),-8.4%,–,–,17% [at 11.2 µM],8.86% [at 11.2 µM],–
C[N+]1(C)[C@@H]2CC[C@H]1CC(OC(=O)C(O)c1ccccc1)C2 (some centres not stated),13.7%,inactive,inactive,–,–,–
CCOC(=O)c1csc(Nc2ccc(Cl)cc2)n1,-7%,inactive,inactive,–,–,–
CC(=O)O[C@@H]1C2=C(O)C(=O)[C@](C)(OC(C)=O)C(=O)C2=CO[C@@]12O[C@@H](C)CC[C@H]2OC(C)=O,-18.3%,inactive,inactive,–,–,–
C=C1CC23CC1(O)CCC2C1=CC2OC(=O)C(C)(C2O)C1C3C(=O)O (configuration not stated),6.87%,inactive,inactive,–,–,–
C=C1OC2CC(C(=O)O)C=CC2NC1=O (configuration not stated),-19.8%,inactive,inactive,–,–,–
COc1cc(-c2cccc(O)c2)cc2c1OCO2,2.68%,inactive,inactive,–,–,–
NCCOCCOCCNC(=O)Cc1ccc(Nc2nc(NCc3ccc(F)cc3)nc(NCC3CCCCC3)n2)cc1,2.33%,inactive,inactive,–,–,–
CC[C@]1(O)CC2CN(CCc3c([nH]c4ccccc34)[C@@](C(=O)OC)(c3cc4c(cc3OC)N(C=O)[C@H]3[C@@](O)(C(=O)OC)[C@H](OC(C)=O)[C@]5(CC)C=CCN6CC[C@]43[C@@H]65)C2)C1 (some centres not stated),-0.333%,inactive,inactive,–,–,–
CCC(CC)n1ccc2c(C(=O)NCc3c(C)cc(C)[nH]c3=O)cc(C#N)cc21,-3.35%,inactive,inactive,–,–,–
COC(=O)C1=CO[C@@H](O[C@@H]2O[C@H](CO)[C@@H](O)[C@H](O)[C@H]2O)[C@@H]2[C@@](C)(O)[C@@H](OC(=O)/C=C/c3ccc(O)cc3)C[C@]12O,-0.763%,inactive,inactive,–,–,–
CCC(C)(C)C1CCc2c(sc(NC(=O)c3ccc(Br)cc3)c2C#N)C1 (configuration not stated),-0.333%,inactive,inactive,–,–,–
CC(C)=CCCC1(C)/C=C/C(OC(=O)C=C(C)C)C(C)(O)/C=C/C(=O)/C(CO)=C\C1 (configuration not stated),–,inactive,inactive,–,–,10.4 µM (active)
